# Rows were chosen to be rich in hits. Some 19% of all compounds tested hit in one or more screens of this group.
# IL-1B inflam inh: inflammasome signaling inhibition, IL-1 beta readout; activity change, % at 57.5 µM; 360,000 tested, 4.7% active; AID 743279; THP-1 LPS/ATP IL-1B secretion, AlphaLISA, 16 h; hits give low values; in the data active means activity change below about -50%; inconclusive means mostly about -30% to -49%; further: on the % scale 0 is the no-effect control and ±100 the full control effect
#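 THP-1 cells pretreated 1 hr with compounds (up to 57.5 uM final), then stimulated with LPS (250 ng/mL final) plus ATP (1.25 mM final); secreted IL-1B measured by AlphaLISA after 16 hr, decreased signal indicating inhibition.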
# TDP1 block: blocks human tyrosyl-DNA phosphodiesterase 1. Q9NUW8. recombinant TDP1, AlphaScreen DNA substrate cleavage. Potency, µM (titrated, usually from 130 µM), without a hit: at the top dose activity change, negative = inhibition, actives largely listed as inhibitors. 350,000 tested, 0.28% active. AID 485290; further: potency means the concentration at half of the fitted maximal effect; on the % scale 0 is the no-effect control and ±100 the full control effect; nearly all actives have a fitted effect of over 40% in size
# Target sequence (Q9NUW8 whole entry, looked up): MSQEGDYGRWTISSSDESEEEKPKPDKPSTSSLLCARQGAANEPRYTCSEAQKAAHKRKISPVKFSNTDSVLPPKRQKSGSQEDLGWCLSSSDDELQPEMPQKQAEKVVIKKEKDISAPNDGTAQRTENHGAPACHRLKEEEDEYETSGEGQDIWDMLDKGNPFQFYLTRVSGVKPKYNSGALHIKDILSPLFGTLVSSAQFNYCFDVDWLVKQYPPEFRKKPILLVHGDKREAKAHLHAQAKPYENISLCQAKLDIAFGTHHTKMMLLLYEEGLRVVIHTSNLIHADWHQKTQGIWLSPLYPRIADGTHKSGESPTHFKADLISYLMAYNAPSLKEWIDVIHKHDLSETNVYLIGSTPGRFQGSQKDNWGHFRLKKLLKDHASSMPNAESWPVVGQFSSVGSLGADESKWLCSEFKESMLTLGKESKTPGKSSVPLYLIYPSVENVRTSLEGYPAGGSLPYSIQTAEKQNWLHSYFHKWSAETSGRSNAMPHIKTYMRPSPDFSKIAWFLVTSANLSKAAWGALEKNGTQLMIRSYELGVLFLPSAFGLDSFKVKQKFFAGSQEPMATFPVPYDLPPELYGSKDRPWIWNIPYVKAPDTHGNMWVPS
#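 E. coli-derived human Tdp1, 1 nM final. Cpd preinc 15 min RT; substrate 15 nM final, 5 min RT; AS bead mix 10 ug/ml final, 10 min RT. Signal loss = tyrosine-FITC cleavage. No-enzyme wells = max signal.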
# TGFb inhibitor: inhibitors of TGF-b signaling; HepG2 CAGA-GFP TGF-b/SMAD3 reporter, GFP fluorescence, 18 h; TGF-beta stimulated, 500 pg/mL final; Potency, µM (titrated, usually from 46.1 µM), for inactives: at the top dose activity, negative = inhibition, hits mostly inhibitors; 410,000 tested, 1.2% active; further: potency means the concentration at half of the fitted maximal effect; on the % scale 0 is the no-effect control and ±100 the full control effect; nearly all actives have a fitted effect of over 65% in size
#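 Using HEPG2 CAGA-GFP reporter cells at 1000 cells/well, we pinned test compounds, stimulated with recombinant TGF-beta (500 pg/mL final) and measured total well GFP after 18 h.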
# DT40 TDP1 CPT: DT40-hTDP1 cell growth loss with CPT; AID 686979; chicken DT40 Tdp1-/-;hTDP1 cells + 20 nM CPT, ATP luminescence, 48 h; Potency, µM (highest dose often 46.2 µM), for inactives: at the top dose activity change, negative = growth inhibition, usual class: inhibitors; 420,000 tested, 12% active; further: potency means the concentration at half of the fitted maximal effect; on the % scale 0 is the no-effect control and ±100 the full control effect; nearly all actives have a fitted effect of over 55% in size
#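 Chicken DT40 Tdp1-/- cells complemented with human TDP1, 400 cells/well, exposed to compounds plus 20 nM camptothecin for at least 48 h at 37 C; viability read as ATP content by CellTiter-Glo luminescence.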
# HepG2 viability: counter-screen for TGF-b inhibitors: cytotoxicity in HepG2 cells. Potency, µM (doses to about 46.1 µM), for inactives: top-dose activity change, negative = cytotoxicity, usual class: cytotoxic. HepG2 CAGA-GFP viability, ATP luminescence, 18 h. 410,000 tested, 0.76% active; further: potency means the concentration at half of the fitted maximal effect
#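 HepG2 CAGA-GFP cells (1000/well, DMEM with 1% FBS) received compound, then TGF-beta at 500 pg/mL final, and were incubated 18 hours at 37 degrees C. Viability was read by CellTiter-Glo luminescence. Media-only wells were set as complete cell-killing and DMSO as no toxicity.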
# TDP1 cell noCPT: qHTS for Inhibitors of human tyrosyl-DNA phosphodiesterase 1 (TDP1): qHTS in cells in absence of CPT; AID 686978, 2013; DT40 Tdp1-/- hTDP1 cells, no CPT, ATP luminescence, 48 h; Potency, µM (doses to about 46.2 µM), inactives show at the highest dose activity change, negative = growth inhibition, most hits filed as inhibitors; 420,000 tested, 15% active; further: potency means the concentration at half of the fitted maximal effect; on the % scale 0 is the no-effect control and ±100 the full control effect; nearly all actives have a fitted effect of over 55% in size
#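 Growth of hTDP1-complemented DT40 Tdp1-knockout cells is measured by ATP luminescence after at least 48 hr compound exposure at 37 °C, with DMSO substituting for the 20 nM CPT used in the parallel screen.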
# Active calls of the source: *; u = inconclusive; x = no result shown; [ ] = remark or other dose. Unless noted, the call rests on the fitted dose curve; in most records, active means well fitted curve in the direction sought with a large enough effect; inconclusive means small, poorly fitted or top-dose-only effect, or another doubt; inactive means no such curve, though single readings can be large; an effect the other way counts as inactive or inconclusive.
SMILES,IL-1B inflam inh,TDP1 block,TGFb inhibitor,DT40 TDP1 CPT,HepG2 viability,TDP1 cell noCPT
COC(=O)c1cc2sc(C)cc2n1CC(=O)Nc1ccc(C)c(C)c1,x,1%,0%,u,-19%,u
CSc1ccc(/C=C2\C=Cc3cc([N+](=O)[O-])ccc32)cc1,x,x,3%,11µM*,-3%,16µM*
CCCNC(=O)C(Cc1ccc(I)cc1)NC(=O)c1ccc(C#N)cc1 (centres undefined),19,0%,13%,4%,3%,-22%
COc1cc2c(cc1OC)C1(Nc3c-2c(Cc2ccccc2)nn3-c2ccccc2)C(=O)Nc2ccccc21 (centres undefined),-18,-2%,u,u,-15%,23µM*
Cc1cc(Cl)c(O)c(-n2nc3ccccc3n2)c1,3,3%,3%,21µM*,-7%,u
CN(C)c1ccc(CNC(=O)CCCN2C(=O)CCn3nc(-c4cn(C)c5ccccc45)cc32)cc1,x,-1%,-17%,u,-2%,-19%
O=C(N/N=C1/C[C@@H](O)[C@@H](O)[C@@H]2[C@@H]3C(=O)N(c4cccc(Oc5ccccc5)c4)C(=O)[C@H]3CC[C@@H]12)OCc1ccccc1,x,11%[21 µM],x,x,x,x
CCOc1ccc2nc(N/C(N)=N/S(C)(=O)=O)nc(C)c2c1,u,-1%,-13%,-1%,-6%,-27%
COc1ccccc1CNC(=O)c1ccc2c(c1)CCN2S(=O)(=O)c1ccccc1,x,-2%,-2%,u,6%,8.2µM*
Cc1ccc(Nc2cc(C)nn2-c2nc(C)cc(C)n2)cc1,-28,0%,-9%,5.8µM*,-14%,5.8µM*
CCCC(NC(=O)CCl)c1ccccc1 (centres undefined),-92*,0%,u,13µM*,-26%,29µM*
O=C(Nc1ccccc1Br)C1CCCN(S(=O)(=O)c2cccc3nsnc23)C1 (centres undefined),x,0%,u,u,-28%,u
CCCCC(=O)OCc1cc(=O)n2nc(C3CCCCC3)sc2n1,x,3%,0%,-10%,1%,-4%
Cc1cccc(C(=O)O/N=C(\N)Cc2ccc([N+](=O)[O-])cc2)c1,-7,9%,-17%,26µM*,-31%,-22%
NC1=NC(=O)/C(=C\c2ccc(-c3ccc(Cl)cc3)o2)S1,55,x,u,u,-45%,18µM*
O=C(Nc1ccc(F)c(Cl)c1)c1ccc2c(=O)n3c(nc2c1)CCCCC3,-10,1%,-19%,16µM*,-13%,21µM*
CCOc1c(Br)cc(C(=O)OCC(=O)N2CCc3ccccc3C2)cc1OC,-8,-12%,-1%,u,3%,26µM*
COc1ccc(C(=O)NC(=S)NNC(=O)c2ccc(NC(=O)C(C)C)cc2)cc1,-4,8%,-23%,16µM*,-9%,15µM*
O=C(NCC1CCCO1)C1CCN(S(=O)(=O)N2CCCC2)CC1 (centres undefined),24,2%,-1%,0%,4%,4%
CCOC(=O)[C@H]1[C@H]2COc3ccc(C)cc3[C@@H]2N2C(=O)c3ccc(Cl)cc3NC(=O)[C@@]12C,-2,1%,-4%,u,-6%,u
CCCN(CC(=O)Nc1cccc(S(N)(=O)=O)c1)CC(=O)Nc1ccc(F)c(F)c1F,0,4%,-1%,-9%,-6%,11%
C/C(=N\O)c1ccc(OCC(=O)N2CCCCC2)cc1,x,x,x,-4%,x,-7%
COc1ccc2c(c1)c1c(c(=O)n(-c3ccc(OC)c(OC)c3)c(=O)n1Cc1ccccc1C)n2C,x,3%,15%,-1%,1%,-1%
CCc1nn(CC(=O)N2CCN(c3cccc(C)c3)C(C)C2)c(=O)c2cc3sccc3n12 (centres undefined),x,-2%,-31%,21µM*,-8%,23µM*
CCC[C@@H](CN1CCC[C@H]1CN1C(N)=NC[C@@H]1Cc1ccccc1)N1C[C@@H]([C@H](C)CC)N(CCc2ccc(Cl)c(Cl)c2)C1=N,u,-1%,-4%,u,-24%,u
SMILES,IL-1B inflam inh,TDP1 block,TGFb inhibitor,DT40 TDP1 CPT,HepG2 viability,TDP1 cell noCPT
COc1cc(OC)cc(-c2nnc(Nc3nc4c(F)cccc4s3)o2)c1,33,10%,-1%,21µM*,2%,u
O=C(CN1C(=O)NC2(CCCCCCC2)C1=O)NCc1ccccc1,1,0%,5%,-12%,8%,2%
O=C(N/N=C/c1ccc(Cl)cc1)Nc1ccccc1,-16,0%,-3%,u,-30%,8.2µM*
CC[C@H](C)[C@@H](CN[C@H](CCCCNC)CNC)NCC1CCCC1,-3,x,-24%,12%,1%,-10%
Cc1ccc(CNC(=O)c2c(-c3ccccc3Cl)noc2C)o1,x,5%,-13%,u,-1%,u
Cc1ccc(CN(C)C2CCN(C)CC2)cc1,-19,x,23%,u,14%,-18%
COc1ccc(C)cc1NC(=O)CCS(=O)(=O)c1cc2c3c(c1)CCN3C(=O)CC2,x,11%,-5%,u,3%,-27%
Cc1ccc(C2C(C#N)=C(N)Oc3n[nH]c(-c4ccccc4)c32)o1 (centres undefined),4,8%,-4%,13µM*,3%,23µM*
Cc1cc2oc(C(=O)N(Cc3ccccc3F)C3CCS(=O)(=O)C3)c(C)c2cc1Cl (centres undefined),x,9%,u,u,-23%,16µM*
COc1ccccc1NC(=S)NNC(=S)Nc1ccc(OC(F)F)cc1,-86*,4%,-28%,u,-42%,21µM*
O=C(c1ccc(Cn2c(=S)[nH]c3ccc(N4CCOCC4)cc3c2=O)cc1)N1CCN(c2ccc(F)cc2)CC1,-8,5%,-4%,16µM*,-18%,16µM*
COc1cc(OC)cc(C(=O)N2CCCC(n3cc(C(=O)NCC(C)C)nn3)C2)c1 (centres undefined),x,x,x,16%[9.04 µM],x,-7%
Cc1cccc(/C=N/NC(=O)c2cccc(Cl)c2)n1,-21,x,-11%,u,-16%,16µM*

# Screening results deposited in PubChem BioAssay by National Center for Advancing Translational Sciences (NCATS).
